eLon inh = inhibits E. coli Lon protease; inhibition, % at 7.94 µM; P0A9M0; 0.42% of 360,000 active; purified E. coli Lon protease, fluorescence polarization; in the data active = inhibition above about 13%, passing the limit was not always enough;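 also: 0% = enzyme with probe and DMSO and 100% = no enzyme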
Keap1-Nrf2 PPI = disrupts human Keap1 binding to Nrf2 peptide; Keap1 Kelch-Nrf2 peptide fluorescence polarization, 1536-well; inhibition, % at 9.4 µM; 0.15% of 340,000 active; AID 504523; in the data active = inhibition above about 12%;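 also: human Keap1 Kelch domain with fluorescein labeled Nrf2 9mer peptide probe; 0% = neutral control wells and 100% = peptide positive control; higher means more block of Keap1 binding to Nrf2 peptide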
Target sequence (Q14145 whole entry, looked up, the tested form may be a part): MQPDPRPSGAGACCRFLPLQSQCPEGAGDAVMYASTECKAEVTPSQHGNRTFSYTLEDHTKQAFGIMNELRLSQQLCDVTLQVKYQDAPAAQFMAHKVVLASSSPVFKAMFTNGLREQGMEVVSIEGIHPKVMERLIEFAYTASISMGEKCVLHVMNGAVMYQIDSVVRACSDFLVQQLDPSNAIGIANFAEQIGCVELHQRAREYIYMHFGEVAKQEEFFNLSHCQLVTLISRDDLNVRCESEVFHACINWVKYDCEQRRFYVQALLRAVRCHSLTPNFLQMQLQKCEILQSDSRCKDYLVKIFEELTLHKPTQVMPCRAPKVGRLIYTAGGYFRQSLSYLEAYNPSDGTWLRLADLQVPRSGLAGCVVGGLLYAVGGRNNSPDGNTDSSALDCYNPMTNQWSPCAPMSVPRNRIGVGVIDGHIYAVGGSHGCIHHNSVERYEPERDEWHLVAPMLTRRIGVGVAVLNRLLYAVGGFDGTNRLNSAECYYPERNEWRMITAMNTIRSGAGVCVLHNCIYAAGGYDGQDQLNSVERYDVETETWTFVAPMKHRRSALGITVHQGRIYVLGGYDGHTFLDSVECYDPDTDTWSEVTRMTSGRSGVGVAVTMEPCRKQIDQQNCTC
cardiac RTF act = increases calcium sensitivity of human cardiac regulated thin filaments | P19429+P45379 | 0.24% of 340,000 active | IANBD-labeled TnC RTF fluorescence at EC20 calcium; 0% EC20 calcium, 100% full calcium | activation, % at 7.2 µM;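 active = activation above the mean over all tested compounds plus 3 SD, cut at about 30% in these data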;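 also: rise in fluorescence read as greater calcium sensitivity of cardiac thin filaments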
C-LANA FP = KSHV C-LANA DNA binding inhibition; MBP-C-LANA/FAM-LBS DNA binding, fluorescence polarization; inhibition, % at 9 µM; 0.078% of 340,000 active;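 active = highest replicate inhibition at or above 60% at 9 µM, even if other replicates fall short; inactive = all replicates below 60% inhibition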;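 also: 0% = neutral control wells and 100% = 4 µM acridine orange control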
LANA-H2B inh = blocks KSHV LANA binding to histone H2A/H2B; 0.6% of 320,000 active; AID 2629; inhibition, % (concentration not given with the values); cell-free LANA-H2A/H2B peptide, fluorescence polarization; Q9QR71; in the data active = inhibition mostly above about 10%, no sharp cut-off; inactive = mostly below about 6.7%
Cardiac RTF inh = cardiac RTF calcium desensitization; P19429+P45379; inhibition, % at 7.15 µM; 0.12% of 340,000 active; IANBD-labeled cardiac RTF, Ca2+ fluorescence; AID 493244;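 active = inhibition above the mean inhibition of all tested compounds plus 3 SD, cut at about 17% in these data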;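 also: assay run at fixed EC70 calcium of 1.6 mM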
eLon confirm = confirmation of E. coli Lon protease inhibitors | shares compounds with eLon inh | purified E. coli Lon, fluorescence polarization | inhibition, % at 7.94 µM | 31% of 1,400 active | AID 602230; in the data active = inhibition above about 16%;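 also: 0% = enzyme with probe and DMSO and 100% = no enzyme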
* marks the source's active call; other numbers are inactive results; . = not tested or not shown. Only some compounds are listed: those with a hit (about 1.3% of all), similar ones and a draw of the others.

SMILES	eLon inh	Keap1-Nrf2 PPI	cardiac RTF act	C-LANA FP	LANA-H2B inh	Cardiac RTF inh	eLon confirm
Cc1ccccc1C(=O)NNS(=O)(=O)c1ccc(F)cc1	-6	.	.	.	.	.	.
CCOC(=O)c1[nH]c(C)c(C(=O)OC)c1C	12	-1	-3	2	6	3	.
CO/N=C\CC(=O)Nc1ccc(Cl)c(Cl)c1	17*	-1	5	1	-7	-3	14
O=C(Nc1ccn(CCCNCc2cccc3ccccc23)c(=O)n1)OCc1ccccc1	13*	.	.	.	.	.	-8
Cc1ccc(C(NC(=O)C2CCN(CCOc3ccccc3)CC2)c2ccccn2)cc1 (stereo unspecified)	15*	.	.	.	.	.	-3
COc1ccc(Cc2nnc(Nc3ccc4c(c3)OCCO4)[nH]c2=O)cc1	1	-5	-1	-1	3	-3	.
CCC1(C)SC(N)=NN1C(C)=O (stereo unspecified)	-16	1	7	7	1	-3	.
O=C1NC(c2ccc(Br)cc2)Oc2ccccc21 (stereo unspecified)	-5	-9	8	-1	3	-6	.
CC(=O)C1=C(O)C(=O)N(c2ccc(Br)cn2)C1c1ccc(Br)cc1 (stereo unspecified)	-7	-6	6	0	5	-9	.
COC(=O)[C@H]1C[C@@]2(O)CN(S(=O)(=O)c3ccc(C)cc3)C[C@@]2(OC(=O)Nc2cccs2)C[C@H]1C(=O)OC	-8	.	.	.	.	.	.
CC(c1cccnc1)N(CCN(C)C)C(=O)Nc1ccc(Cl)cc1 (stereo unspecified)	15*	-5	7	2	-4	-2	-2
O=C1CCC/C(=N\NC(=O)c2ccc(COc3cccc4cccnc34)cc2)C1	37*	-2	0	1	-2	-5	3
COc1cccc(NC(=O)CN(C)C(=O)c2cccc(S(=O)(=O)N3CC4(C)CC3CC(C)(C)C4)c2)c1 (stereo unspecified)	-7	2	1	1	-4	5	.
CCC(=O)c1c(NC(C)C)cc(C)oc1=O	0	3	3	.	3	-5	.
CN(CC(=O)Nc1c(Cl)cccc1Cl)C(=O)c1ccccc1SCC(=O)N1CCCC1	-2	-7	3	-1	-1	-4	.
CN(Cc1ccc(Cl)cc1Cl)C(=O)CCNC(=O)c1ccco1	-6	-8	-3	-1	4	-8	.
C[N+]1(CCC(=O)c2ccccc2)CCCCC1	0	-7	4	2	1	-17	.
CCCCCOc1ccc(C(=O)CCC(=O)NC(C)c2ccc(S(N)(=O)=O)cc2)cc1 (stereo unspecified)	-11	-2	4	0	1	2	.
COC(=O)c1ccccc1NC(=S)NC(=O)c1ccccc1	16*	-18	0	0	-2	-16	10
O=C1CN(S(=O)(=O)c2cccc(Cl)c2Cl)CCN1	44*	0	-2	0	.	0	14
CCOc1ccc(OCCC(=O)OCC(=O)N2CCN(S(=O)(=O)c3ccc(C)cc3C)CC2)cc1	20*	-4	0	1	.	-3	3
COc1ccc(C)cc1Nc1n[n+](-c2ccccc2)c(-c2ccc(NC(C)=O)cc2)s1	-7	-8	4	-1	-2	0	.
CCCCN(C(=O)c1ccc(N2CCCC2=O)cc1)c1c(N)n(Cc2ccccc2)c(=O)[nH]c1=O	-2	0	-4	0	0	-13	.
COc1ccccc1/C=C/C(=O)Nc1cccc(S(=O)(=O)NC2=NCCCCC2)c1	2	-6	-4	0	-3	1	.
COC(CNC(=O)c1cccnc1)OC	0	-3	5	2	4	-11	.
SMILES	eLon inh	Keap1-Nrf2 PPI	cardiac RTF act	C-LANA FP	LANA-H2B inh	Cardiac RTF inh	eLon confirm
Nc1ncc(-c2ccccc2)c(-c2ccc(O)cc2O)n1	22*	0	-1	-2	-1	-9	7
CN1C(=O)N(C)c2ccc(C=O)c3cccc1c23	16*	2	6	2	0	-24	15
O=C1c2ccccc2-c2n[nH]c3cccc1c23	23*	-4	6	5	.	-6	33*
CC1CCc2sc(C(=O)N(C)CC(=O)Nc3cccc(F)c3)cc2C1 (stereo unspecified)	16*	-2	1	-1	-1	3	-4
CC1(C)CC=C(NNC(=O)c2cccnc2)C(=O)C1	21*	2	4	7	6	-9	-8
O=C(C[n+]1ccc(/C=N/O)cc1)NCc1ccccc1	-9	-2	4	1	1	-2	.
CCNC(=S)Nc1ccc(N2CCCCC2)cc1	-6	-2	-2	0	3	-3	.
COc1ccc(NC(=O)COc2cccc(-n3cnnn3)c2)cc1Cl	-12	-3	8	0	-3	-10	.
CCn1c(=O)cc(OCC(=O)Nc2cccc(C)n2)c2ccccc21	-8	7	10	0	4	-15	.
O=[N+]([O-])c1ccc(N2CCN(Cc3ccccc3)CC2)c2c1no[n+]2[O-]	32*	.	.	.	.	.	5
O=C(O)CC(CC(=O)O)(C(=O)O)c1ccccc1	-7	1	-3	-2	-1	10	.
Clc1cccc(Cl)c1/C=C/c1ccn[nH]1	6	-7	4	-2	-4	-2	.
CCOc1ccc(CNC(=O)CN2C(=O)CSc3ccc(S(=O)(=O)N4CCOCC4)cc32)cc1OC	64*	4	3	1	1	-9	0
CC1=C(C(=O)O)CC(S(=O)(=O)O)C1(C)C (stereo unspecified)	-10	-1	-2	3	.	3	.
N#CC1=C(N)Oc2cc(O)c(Cl)cc2C1c1cccnc1 (stereo unspecified)	-57	-10	5	-8	-4	-5	.
O=C(Oc1ccc2c(c1)O/C(=C\c1ccncc1)C2=O)c1cccs1	54*	-5	.	4	3	.	24*
CCN(CC)C(=S)Nc1ccc(Cl)c(Cl)c1	17*	-3	9	1	-4	-7	32*
CCN(C(=O)CN1C(=O)NC(c2ccccc2)(c2ccc(C)c(C)c2)C1=O)C1CCS(=O)(=O)C1 (stereo unspecified)	15	2	-7	-2	-4	7	.
C=CCN(c1nc(C)c(Br)c(OC)n1)S(=O)(=O)c1ccc(C)cc1	49*	-2	-1	3	-3	2	6
C=CCn1c(O)c(CN2CCCCC2)c(C)c(C#N)c1=O	-5	0	8	2	6	-6	.

Source: PubChem BioAssay (several laboratories)
